In PubChem BioAssay (EPA / NIEHS) one finds outcome and AC50 data, which are given here for seven compounds.

The target of assay [1] is human Peroxisome Proliferator-activated Receptor alpha (PPARa), PPARA (gene 5465) (UniProt Q07869). In words: ATG_PPARa_TRANS: Attagene TRANS-FACTORIAL HepG2 Assay for human Peroxisome Proliferator-activated Receptor alpha (PPARa) (AID 2283001). Summed up: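 Exposure: 24 h, transiently transfected HepG2 cells. Endpoint: GAL4-UAS reporter mRNA, RT-PCR with capillary electrophoresis fluorescence. Baseline: DMSO; increases fitted.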

The target in assay [2] is human Peroxisome Proliferator-activated Receptor delta (PPARd), PPARD (gene 5467) (UniProt Q03181). The assay is described as follows: ATG_PPARd_TRANS: Attagene TRANS-FACTORIAL HepG2 Assay for human Peroxisome Proliferator-activated Receptor delta (PPARd) (AID 2283002). The method, boiled down:
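Measured quantity: GAL4-UAS reporter transcript induction in HepG2 after 24 h chemical dosing, with NR-Gal4 chimeras supplied by transient transfection. Detection by RT-PCR and capillary electrophoresis; upward fit against DMSO.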

For assay [3], the target named is Peroxisome proliferator-activated receptor gamma (Homo sapiens) (UniProt P37231). In words: ATG_PPARg_TRANS: Attagene TRANS-FACTORIAL HepG2 Assay for human Peroxisome Proliferator-activated Receptor-gamma (PPARg) (AID 2283007). The method, boiled down:
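A TRANS-format multiplexed reporter assay measures activity of an exogenous chimeric NR-Gal4 protein in HepG2 cells. After 24 h of chemical exposure, reporter transcripts are amplified, fluorescently labelled and sized by capillary electrophoresis, with gain of signal scored against DMSO.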

The target in assay [4] is human Retinoic Acid Receptor gamma (RARg), RARG (gene 5916) (UniProt P13631). The assay is described as follows: ATG_RARg_TRANS: Attagene TRANS-FACTORIAL HepG2 Assay for human Retinoic Acid Receptor gamma (RARg) (AID 2283009). The method, boiled down: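 Gain-of-signal relative to DMSO is reported from fluorescent capillary electrophoresis of RT-PCR reporter products. These came from HepG2 cells expressing transfected RARg-GAL4 chimeras with UAS reporters, harvested 24 h after dosing.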
Sequence of human Retinoic Acid Receptor gamma (RARg), RARG (gene 5916) (P13631 whole entry, looked up, the tested form may be a part): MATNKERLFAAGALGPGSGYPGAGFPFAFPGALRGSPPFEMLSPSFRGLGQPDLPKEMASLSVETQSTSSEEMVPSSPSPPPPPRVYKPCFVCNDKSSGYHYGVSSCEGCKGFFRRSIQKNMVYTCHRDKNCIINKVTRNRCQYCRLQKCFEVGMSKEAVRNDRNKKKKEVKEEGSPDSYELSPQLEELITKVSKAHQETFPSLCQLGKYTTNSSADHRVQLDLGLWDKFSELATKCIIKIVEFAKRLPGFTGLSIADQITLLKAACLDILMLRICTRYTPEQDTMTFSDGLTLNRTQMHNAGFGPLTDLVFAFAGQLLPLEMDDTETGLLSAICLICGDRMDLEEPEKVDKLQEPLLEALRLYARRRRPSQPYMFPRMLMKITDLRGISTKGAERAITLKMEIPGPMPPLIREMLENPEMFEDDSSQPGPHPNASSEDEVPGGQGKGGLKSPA

For assay [5], the target named is human RAR-related Orphan Receptor gamma (RORg), RORC (gene 6097) (UniProt P51449). In words: ATG_RORg_TRANS: Attagene TRANS-FACTORIAL HepG2 Assay for human RAR-related Orphan Receptor gamma (RORg) (AID 2283011). The method, boiled down:
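Readout: reporter transcript induction (RT-PCR, fluorescent primer extension, capillary electrophoresis) after 24 h compound exposure of transiently transfected HepG2 cells carrying a RORg-Gal4 chimera and GAL4-UAS reporters; DMSO served as baseline, with increasing signal fitted.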

Assay [6] addresses human Thyroid Receptor alpha (THRa1), THRA (gene 7067) (UniProt P10827). The assay is described as follows: ATG_THRa1_TRANS: Attagene TRANS-FACTORIAL HepG2 Assay for human Thyroid Receptor alpha (THRa1) (AID 2283014). Summed up: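 HepG2 cells transiently transfected with multiplexed GAL4-UAS reporter units for exogenous chimeric THRa1-Gal4; reporter mRNA measured 24 h after dosing by RT-PCR, 6-FAM labelling, HpaI digestion and capillary electrophoresis. Gain-of-signal fitted versus DMSO baseline.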

Read-out in assay [7]: Intercellular Adhesion Molecule 1 (ICAM1), ICAM1 (gene 3383)
In words: BSK_3C_ICAM1: BioMAP Diversity Plus: 3C Assay for Intercellular Adhesion Molecule 1 (ICAM1) Biomarker Activity (AID 2283003; active = hit-call score of the fitted dose curve at least 0.9, where 1 is the maximum; inactive = score below 0.9). As to conditions: primary human endothelial cells (HUVEC); actives raise or lower the signal. Summed up:
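Using DMSO as baseline, bidirectional curve fitting was applied to ICAM-1 ELISA signals from HUVEC in the 3C system, measured 24 h after compound addition.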

Assay [8] in a line: BSK_3C_Proliferation: Cell Proliferation Assessment in the BioMAP Diversity Plus: 3C Assay (AID 2283006; active = hit-call score of the fitted dose curve at least 0.9, where 1 is the maximum; inactive = score below 0.9;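 for AC50: potency may reflect either rise or fall in cell number versus DMSO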). To be noted: primary human endothelial cells (HUVEC). Summed up: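 Measured here: sulforhodamine B (0.1%) staining of TCA-fixed sub-confluent umbilical vein endothelial cultures 48 h post-dosing, absorbance 560 nm. DMSO served as negative control and baseline; both signal gain and loss were modelled.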

The target of assay [9] is Nuclear receptor subfamily 1 group I member 2 (Homo sapiens) (UniProt O75469). The assay is described as follows: ATG_PXR_TRANS: Attagene TRANS-FACTORIAL HepG2 Assay for human Pregnane X Receptor (PXR) (AID 2283008). The method, boiled down:
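Transient HepG2 transfectants carrying multiplexed reporter transcription units; PXR activity read through a Gal4 chimera. 24 h exposure. RT-PCR/CE fluorescence; upward curve fit referenced to DMSO.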

Assay [10] concerns the target Retinoic acid receptor RXR-alpha (Homo sapiens) (UniProt P19793). In words: ATG_RXRa_TRANS: Attagene TRANS-FACTORIAL HepG2 Assay for human Retinoid X Receptor alpha (RXRa) (AID 2283012). The method, boiled down:
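Chimeric NR-GAL4 trans-activation in HepG2, 24 h treatment; reporter transcripts quantified by fluorescence on capillary electrophoresis, analysed for upward change from DMSO.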

Assay [11] has as its target human Retinoid X Receptor beta (RXRb), RXRB (gene 6257) (UniProt P28702). The assay is described as follows: ATG_RXRb_TRANS: Attagene TRANS-FACTORIAL HepG2 Assay for human Retinoid X Receptor beta (RXRb) (AID 2283013). The method, boiled down:
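After a 24 h incubation with test chemical, transfected HepG2 cells carrying NR-Gal4 fusions and GAL4-UAS reporter transcription units yield RNA whose reporter cDNA is FAM-labelled, HpaI-cut and sized by capillary electrophoresis; increases over DMSO are scored.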

Read-out in assay [12]: E-selectin (Homo sapiens) (UniProt P16581)
In words: BSK_3C_Eselectin: BioMAP Diversity Plus: 3C Assay for Eselectin Biomarker Activity (AID 2283015; active = hit-call score of the fitted dose curve at least 0.9, where 1 is the maximum; inactive = score below 0.9;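 for outcome: cell surface E-selectin protein quantified by ELISA 24 h after dosing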). As to conditions: primary human endothelial cells (HUVEC); actives raise or lower the signal. The method, boiled down:
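Primary human umbilical vein endothelial cells (3C system) were dosed with chemical and cell-surface E-selectin measured by ELISA 24 h later. Bidirectional curve fitting used DMSO as negative control and baseline.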

Read-out in assay [13]: Interleukin-1 alpha (IL1a), IL1A (gene 3552)
In words: BSK_BE3C_IL1a: BioMAP Diversity Plus: BE3C Assay for Interleukin-1 alpha (IL1a) Biomarker Activity (AID 2283016; active = hit-call score of the fitted dose curve at least 0.9, where 1 is the maximum; inactive = score below 0.9). To be noted: primary human bronchial epithelial cells; actives raise or lower the signal. Summed up: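 Measured in human lung primary bronchial epithelial cells: IL-1a by ELISA at 24 h after dosing, with bidirectional fitting against DMSO.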

Read-out in assay [14]: Monocyte Chemoattractant Protein-1 (MCP1), CCL2 (gene 6347)
The assay is described as follows: BSK_3C_MCP1: BioMAP Diversity Plus: 3C Assay for Monocyte Chemoattractant Protein-1 (MCP1) Biomarker Activity (AID 2283017; active = hit-call score of the fitted dose curve at least 0.9, where 1 is the maximum; inactive = score below 0.9). As to conditions: primary human endothelial cells (HUVEC); actives raise or lower the signal. The method, boiled down:
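Primary human umbilical vein endothelial cells (3C system) were exposed to test chemical for 24 h, after which MCP-1 was quantified by ELISA. Activity was fitted bidirectionally against DMSO as negative control and baseline.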

Read-out in assay [15]: Monocyte Chemoattractant Protein-1 (MCP1), CCL2 (gene 6347)
In words: BSK_4H_MCP1: BioMAP Diversity Plus: 4H Assay for Monocyte Chemoattractant Protein-1 (MCP1) Biomarker Activity (AID 2283018; active = hit-call score of the fitted dose curve at least 0.9, where 1 is the maximum; inactive = score below 0.9). As to conditions: primary human endothelial cells (HUVEC); actives raise or lower the signal. Summed up:
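Primary human umbilical vein endothelium is exposed to chemical for 24 h before MCP-1 is assayed by ELISA. Concentration-response fitted bidirectionally relative to DMSO.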

Read-out in assay [16]: Human Leukocyte Antigen - DR isotype (HLADR), HLA-DRA (gene 3122)
In words: BSK_3C_HLADR: BioMAP Diversity Plus: 3C Assay for Human Leukocyte Antigen - DR isotype (HLADR) Biomarker Activity (AID 2283019; active = hit-call score of the fitted dose curve at least 0.9, where 1 is the maximum; inactive = score below 0.9). As to conditions: primary human endothelial cells (HUVEC); actives raise or lower the signal. Summed up: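 Primary human umbilical vein endothelial cells (3C system) were dosed with compound and cell-surface HLA-DR was quantified by ELISA at 24 h. Activity was fitted bidirectionally against DMSO as negative control and baseline.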

Read-out in assay [17]: Interleukin-8 (IL8), CXCL8 (gene 3576)
The assay is described as follows: BSK_3C_IL8: BioMAP Diversity Plus: 3C Assay for Interleukin-8 (IL8) Biomarker Activity (AID 2283020; active = hit-call score of the fitted dose curve at least 0.9, where 1 is the maximum; inactive = score below 0.9). As to conditions: primary human endothelial cells (HUVEC); actives raise or lower the signal. The method, boiled down: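 Using DMSO-treated wells as the baseline, bidirectional curve fitting was applied to ELISA-measured IL-8 from human umbilical vein endothelial cultures sampled 24 h after compound addition.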

Read-out in assay [18]: Monokine induced gamma interferon (MIG), CXCL9 (gene 4283)
In words: BSK_3C_MIG: BioMAP Diversity Plus: 3C Assay for Monokine induced gamma interferon (MIG) Biomarker Activity (AID 2283021; active = hit-call score of the fitted dose curve at least 0.9, where 1 is the maximum; inactive = score below 0.9;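 for AC50: MIG protein level measured by immunoassay in the treated endothelial cultures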). To be noted: primary human endothelial cells (HUVEC); actives raise or lower the signal. Summed up: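 ELISA-measured MIG in dosed HUVEC 3C cultures at 24 h, analysed by bidirectional fitting with DMSO defining baseline activity.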

Assay [19] has as its target human Retinoic Acid Receptor beta (RARb), RARB (gene 5915) (UniProt P10826). In words: ATG_RARb_TRANS: Attagene TRANS-FACTORIAL HepG2 Assay for human Retinoic Acid Receptor beta (AID 2283004). The method, boiled down: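 HepG2 cells transiently transfected with multiplexed GAL4-UAS reporter units expressing chimeric NR–Gal4 fusions; 24 h compound exposure. Reporter mRNA quantified by RT-PCR, 6-FAM labelling, HpaI digestion and capillary electrophoresis; gain-of-signal fitted against DMSO baseline.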

The target of assay [20] is Retinoic acid receptor alpha (Homo sapiens) (UniProt P10276). The assay is described as follows: ATG_RARa_TRANS: Attagene TRANS-FACTORIAL HepG2 Assay for human Retinoic Acid Receptor alpha (RARa) (AID 2283005). Summed up:
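HepG2 cells transiently transfected with multiple reporter units expressing chimeric RARα-GAL4 fusion, with GAL4-UAS-driven reporters. After 24 h compound exposure, reporter mRNA induction quantified by RT-PCR and capillary electrophoresis with fluorescent labeling; gain-of-signal fitted relative to DMSO control.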

Results filed as inconclusive are left out. Where a structure was tested more than once in an assay, its records may differ in their call. Active and inactive are the calls of the source. Rule for the calls, unless noted: active = hit-call score of the fitted dose curve at least 0.9, where 1 is the maximum; inconclusive = response in the unintended direction; inactive = score below 0.9.

Sequence of Nuclear receptor subfamily 1 group I member 2 (Homo sapiens) (O75469 whole entry, looked up, the tested form may be a part): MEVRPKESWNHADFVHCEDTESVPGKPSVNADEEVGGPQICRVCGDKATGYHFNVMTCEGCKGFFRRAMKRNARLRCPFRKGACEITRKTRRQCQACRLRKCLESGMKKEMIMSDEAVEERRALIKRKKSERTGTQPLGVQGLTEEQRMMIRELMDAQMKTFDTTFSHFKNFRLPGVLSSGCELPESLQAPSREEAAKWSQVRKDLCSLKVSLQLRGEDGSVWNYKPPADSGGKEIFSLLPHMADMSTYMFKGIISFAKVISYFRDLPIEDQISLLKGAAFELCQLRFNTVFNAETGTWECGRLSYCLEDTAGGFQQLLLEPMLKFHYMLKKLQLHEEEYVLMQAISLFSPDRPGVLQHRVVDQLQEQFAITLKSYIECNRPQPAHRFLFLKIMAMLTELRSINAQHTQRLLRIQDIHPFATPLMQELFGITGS
Sequence of Peroxisome proliferator-activated receptor gamma (Homo sapiens) (P37231 whole entry, looked up, the tested form may be a part): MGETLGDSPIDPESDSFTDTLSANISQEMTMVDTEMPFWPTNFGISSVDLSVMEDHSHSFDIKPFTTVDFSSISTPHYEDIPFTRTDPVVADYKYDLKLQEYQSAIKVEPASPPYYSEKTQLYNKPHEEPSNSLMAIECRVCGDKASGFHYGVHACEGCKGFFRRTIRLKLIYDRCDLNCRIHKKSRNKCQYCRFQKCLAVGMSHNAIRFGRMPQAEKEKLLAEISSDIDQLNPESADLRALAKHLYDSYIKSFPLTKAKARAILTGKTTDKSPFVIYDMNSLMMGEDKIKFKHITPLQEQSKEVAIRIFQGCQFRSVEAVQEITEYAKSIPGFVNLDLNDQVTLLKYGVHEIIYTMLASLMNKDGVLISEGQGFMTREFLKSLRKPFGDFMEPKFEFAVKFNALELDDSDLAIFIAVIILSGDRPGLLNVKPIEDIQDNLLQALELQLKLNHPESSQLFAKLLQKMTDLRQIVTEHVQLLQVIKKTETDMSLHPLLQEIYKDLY
Sequence of E-selectin (Homo sapiens) (P16581 whole entry, looked up): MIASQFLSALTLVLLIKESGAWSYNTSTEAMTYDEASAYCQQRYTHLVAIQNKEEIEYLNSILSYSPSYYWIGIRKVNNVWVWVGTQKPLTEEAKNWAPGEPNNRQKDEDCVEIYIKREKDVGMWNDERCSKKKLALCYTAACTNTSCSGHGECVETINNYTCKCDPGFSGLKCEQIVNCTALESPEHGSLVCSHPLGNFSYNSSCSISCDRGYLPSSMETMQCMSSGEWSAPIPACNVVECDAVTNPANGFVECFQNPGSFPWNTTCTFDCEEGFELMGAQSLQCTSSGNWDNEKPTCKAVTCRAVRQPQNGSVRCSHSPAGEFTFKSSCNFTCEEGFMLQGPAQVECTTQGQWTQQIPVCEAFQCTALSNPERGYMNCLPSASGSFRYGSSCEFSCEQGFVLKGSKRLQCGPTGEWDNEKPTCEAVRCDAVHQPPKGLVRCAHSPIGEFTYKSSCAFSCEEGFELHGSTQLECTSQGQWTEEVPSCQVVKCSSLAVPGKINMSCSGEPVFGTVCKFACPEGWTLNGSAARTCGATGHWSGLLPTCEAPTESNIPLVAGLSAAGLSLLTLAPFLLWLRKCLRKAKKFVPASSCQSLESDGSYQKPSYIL
Sequence of human Retinoic Acid Receptor beta (RARb), RARB (gene 5915) (P10826 whole entry, looked up, the tested form may be a part): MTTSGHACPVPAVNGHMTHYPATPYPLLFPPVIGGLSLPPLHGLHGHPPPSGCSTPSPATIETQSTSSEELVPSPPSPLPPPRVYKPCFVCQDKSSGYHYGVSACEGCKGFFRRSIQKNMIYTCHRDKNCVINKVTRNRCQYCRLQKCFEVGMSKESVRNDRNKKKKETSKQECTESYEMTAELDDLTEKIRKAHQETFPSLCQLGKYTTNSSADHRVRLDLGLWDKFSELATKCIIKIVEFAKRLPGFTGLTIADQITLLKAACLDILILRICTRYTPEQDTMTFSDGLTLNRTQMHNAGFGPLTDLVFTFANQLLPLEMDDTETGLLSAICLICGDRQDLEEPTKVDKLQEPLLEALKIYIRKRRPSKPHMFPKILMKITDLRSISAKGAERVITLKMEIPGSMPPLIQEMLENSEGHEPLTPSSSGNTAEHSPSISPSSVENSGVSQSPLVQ
Sequence of human Retinoid X Receptor beta (RXRb), RXRB (gene 6257) (P28702 whole entry, looked up, the tested form may be a part): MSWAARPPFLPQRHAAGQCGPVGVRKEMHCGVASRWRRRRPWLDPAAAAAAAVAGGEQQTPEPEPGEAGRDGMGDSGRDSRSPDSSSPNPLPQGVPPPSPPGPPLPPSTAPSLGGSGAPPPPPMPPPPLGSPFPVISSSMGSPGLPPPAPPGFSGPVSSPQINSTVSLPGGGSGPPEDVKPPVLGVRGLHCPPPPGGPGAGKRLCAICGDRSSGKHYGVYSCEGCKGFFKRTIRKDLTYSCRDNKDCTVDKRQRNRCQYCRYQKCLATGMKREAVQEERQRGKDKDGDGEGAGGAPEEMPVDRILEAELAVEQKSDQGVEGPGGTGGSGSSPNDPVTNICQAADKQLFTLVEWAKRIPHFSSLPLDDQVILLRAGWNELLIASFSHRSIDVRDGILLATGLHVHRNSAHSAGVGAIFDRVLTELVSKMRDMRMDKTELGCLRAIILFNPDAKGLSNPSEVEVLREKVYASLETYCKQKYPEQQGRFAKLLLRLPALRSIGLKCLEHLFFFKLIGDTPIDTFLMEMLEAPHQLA
Sequence of Retinoic acid receptor RXR-alpha (Homo sapiens) (P19793 whole entry, looked up, the tested form may be a part): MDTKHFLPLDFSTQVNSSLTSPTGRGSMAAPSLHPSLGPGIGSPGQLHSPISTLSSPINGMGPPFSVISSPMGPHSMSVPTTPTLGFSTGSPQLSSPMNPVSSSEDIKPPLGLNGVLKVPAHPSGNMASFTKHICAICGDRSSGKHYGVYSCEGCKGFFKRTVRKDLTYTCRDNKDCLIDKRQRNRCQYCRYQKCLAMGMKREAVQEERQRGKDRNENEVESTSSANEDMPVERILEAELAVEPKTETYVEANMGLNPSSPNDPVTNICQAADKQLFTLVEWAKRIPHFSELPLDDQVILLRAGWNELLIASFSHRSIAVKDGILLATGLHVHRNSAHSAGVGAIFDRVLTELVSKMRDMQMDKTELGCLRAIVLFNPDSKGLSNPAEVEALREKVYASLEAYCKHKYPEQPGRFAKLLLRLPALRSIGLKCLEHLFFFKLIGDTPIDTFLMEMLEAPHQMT
Sequence of human Thyroid Receptor alpha (THRa1), THRA (gene 7067) (P10827 whole entry, looked up, the tested form may be a part): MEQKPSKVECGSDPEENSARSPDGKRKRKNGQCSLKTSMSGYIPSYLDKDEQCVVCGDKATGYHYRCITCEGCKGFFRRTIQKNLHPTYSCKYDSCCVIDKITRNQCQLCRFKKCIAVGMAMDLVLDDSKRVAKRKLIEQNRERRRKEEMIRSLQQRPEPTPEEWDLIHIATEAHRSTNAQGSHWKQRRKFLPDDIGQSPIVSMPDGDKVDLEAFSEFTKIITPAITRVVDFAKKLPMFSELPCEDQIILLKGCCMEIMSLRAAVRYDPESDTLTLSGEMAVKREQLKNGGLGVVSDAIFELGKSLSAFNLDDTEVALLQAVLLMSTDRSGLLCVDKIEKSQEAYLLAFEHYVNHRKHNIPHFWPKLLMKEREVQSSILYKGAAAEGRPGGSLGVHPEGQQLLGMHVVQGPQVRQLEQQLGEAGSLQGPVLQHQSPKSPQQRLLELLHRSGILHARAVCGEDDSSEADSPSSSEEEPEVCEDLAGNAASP
Sequence of human Peroxisome Proliferator-activated Receptor delta (PPARd), PPARD (gene 5467) (Q03181 whole entry, looked up, the tested form may be a part): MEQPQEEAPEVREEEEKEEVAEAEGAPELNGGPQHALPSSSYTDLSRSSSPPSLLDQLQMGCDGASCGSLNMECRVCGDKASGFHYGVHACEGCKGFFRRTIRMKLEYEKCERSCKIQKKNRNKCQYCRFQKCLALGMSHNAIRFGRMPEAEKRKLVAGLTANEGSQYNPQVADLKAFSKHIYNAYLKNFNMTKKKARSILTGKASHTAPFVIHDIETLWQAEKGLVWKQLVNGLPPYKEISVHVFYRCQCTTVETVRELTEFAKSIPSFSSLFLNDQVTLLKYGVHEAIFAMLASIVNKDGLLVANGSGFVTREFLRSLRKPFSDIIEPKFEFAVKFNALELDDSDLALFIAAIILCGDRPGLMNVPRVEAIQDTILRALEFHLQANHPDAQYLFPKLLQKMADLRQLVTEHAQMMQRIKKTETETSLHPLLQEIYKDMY
Sequence of human RAR-related Orphan Receptor gamma (RORg), RORC (gene 6097) (P51449 whole entry, looked up, the tested form may be a part): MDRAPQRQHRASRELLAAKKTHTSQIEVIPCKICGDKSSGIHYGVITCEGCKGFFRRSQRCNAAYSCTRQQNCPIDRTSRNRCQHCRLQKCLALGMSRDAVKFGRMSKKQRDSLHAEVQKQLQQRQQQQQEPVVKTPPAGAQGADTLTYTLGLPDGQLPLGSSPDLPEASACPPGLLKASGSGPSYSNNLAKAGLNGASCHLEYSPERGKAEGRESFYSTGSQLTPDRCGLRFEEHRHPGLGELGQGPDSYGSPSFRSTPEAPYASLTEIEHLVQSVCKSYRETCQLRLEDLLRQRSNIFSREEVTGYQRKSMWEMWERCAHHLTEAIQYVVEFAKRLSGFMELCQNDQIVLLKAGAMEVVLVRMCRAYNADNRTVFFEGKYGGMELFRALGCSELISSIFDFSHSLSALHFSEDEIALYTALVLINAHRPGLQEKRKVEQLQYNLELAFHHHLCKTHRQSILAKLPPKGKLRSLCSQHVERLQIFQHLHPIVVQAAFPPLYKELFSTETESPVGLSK

In general, AC50 refers to the concentration at which the activity in the assay is half-maximal. In the case of `CCCCC[C@H](O)CC(=O)CCc1ccc(O)c(OC)c1`, the result in assay [1], in assay [2], in [4], in [5] and in assay [6] was inactive. Further, the AC50 in assay [3] was 27.8 µM (active).

On to `ClC1=C(Cl)C(Cl)(Cl)C(Cl)=C1Cl`, for which the outcome in assay [1], in assay [2], in [3], in assay [9], in [4] and in assay [10] was inactive. The call in [11] and in [6] was inactive. Besides, the half-maximal activity concentration (AC50) in assay [7] is 6.79 µM (active); in assay [8], 3.29 µM (active); in assay [11], 17.5 µM (active); in assay [12], 7.17 µM (active); in assay [13] it was 8.21 µM (active); in [14], 7.92 µM (active). Moreover, the AC50 in assay [15] was 7.06 µM (active); in [16] it was 4.6 µM (active); in [17] it was 9.46 µM (active); in [18], 10.5 µM (active).

`Nc1cccc2c(N)cccc12`: the compound was called inactive in assay [1], in assay [2], in assay [7], in assay [19], in assay [8] and in assay [3]. The compound was called inactive in assay [9], in assay [4], in assay [10], in assay [11], in assay [6] and in assay [12]. The result in assay [13], in [14], in assay [15], in [16], in assay [17] and in [18] was inactive.

`Oc1cccc(O)c1`: the compound was classed as inactive in [1], in assay [2], in assay [7], in assay [19], in [8] and in [3]. The call in assay [9], in assay [5], in assay [10], in assay [12], in assay [13] and in [14] was inactive. Further, the result in [15], in assay [16], in assay [17] and in [18] was inactive.

Consider `CCCCCCCCOC(=O)CCCCCCCCC(=O)OCCCCCCCC`, for which the compound was classed as inactive in assay [1], in assay [2], in assay [7], in assay [8], in assay [3] and in assay [5]. The outcome in assay [10], in assay [11], in assay [6], in assay [12], in assay [13] and in assay [14] was inactive. Moreover, the outcome in assay [15], in [16], in assay [17] and in [18] was inactive.

Consider `NC(=O)N1C(=O)C(C(=O)c2cc(Cl)cs2)c2cc(F)c(Cl)cc21` (stereo unspecified), for which the result in assay [1], in assay [2], in assay [7], in [19], in assay [20] and in [4] was inactive. Also, the call in [5], in assay [10], in assay [6], in assay [12], in assay [15] and in [17] was inactive. In addition, the result in [18] was inactive. For the same compound, the AC50 in assay [8] was 11 µM (active); in assay [3] it was 2.71 µM (active); in assay [13], 7.87 µM (active); in [14], 5.16 µM (active); in [16], 13.4 µM (active).

In the case of `CC(=O)CC(C)(C)O`, the result in [1], in [2], in [7], in [19], in assay [20] and in assay [8] was inactive. For the same compound, the compound was classed as inactive in [3], in assay [4], in [5], in assay [10], in assay [11] and in assay [6]. Moreover, the result in assay [12], in assay [13], in assay [14], in [15], in assay [16] and in assay [17] was inactive. In addition, in [18], the outcome was inactive.
